Among the data in PubChem BioAssay AID624169 (The Scripps Research Institute Molecular Screening Center, 2012) are activation values, retold here.

Out of some 360,000 compounds screened, about 2,400 (0.67%) were called active. The sample as a whole holds a higher share of actives than the screen did. Values without a mark were called inactive.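 The calls were made as follows: active = activation above a run cutoff, the mean activation of all tested compounds plus 3 SD (cut at about 14% in these data); inactive = the rest.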

Sequence of 5-hydroxytryptamine receptor 2A (Mus musculus) (P35363 whole entry, looked up): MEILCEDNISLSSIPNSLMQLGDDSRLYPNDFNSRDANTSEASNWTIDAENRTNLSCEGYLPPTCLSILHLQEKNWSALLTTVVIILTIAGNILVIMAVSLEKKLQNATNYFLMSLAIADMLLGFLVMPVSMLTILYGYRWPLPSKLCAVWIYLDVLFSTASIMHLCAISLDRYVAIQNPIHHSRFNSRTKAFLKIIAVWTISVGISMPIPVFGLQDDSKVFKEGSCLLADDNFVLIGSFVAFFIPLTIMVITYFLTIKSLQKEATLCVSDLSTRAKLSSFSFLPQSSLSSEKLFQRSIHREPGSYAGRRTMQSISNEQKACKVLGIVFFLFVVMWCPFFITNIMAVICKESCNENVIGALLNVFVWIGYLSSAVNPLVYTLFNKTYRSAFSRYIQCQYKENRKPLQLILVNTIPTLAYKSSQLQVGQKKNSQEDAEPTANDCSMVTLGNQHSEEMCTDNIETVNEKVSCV

This assay has as its target 5-hydroxytryptamine receptor 2A (Mus musculus) (UniProt P35363). Put plainly: activation of mouse 5-HT2A receptor – cell-based, luminescence, primary screen (AID 624169).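 Also: 0% = plate median of compound wells and 100% = 30 µM serotonin.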 The note with it: CHO-K1 mHTR2A beta-arrestin complementation, at 7.6 µM, stronger effect = higher value, percent of 30 µM serotonin response.
Turning to `Cc1ccc(S(=O)(=O)C2C(=O)NC3(C)CC2c2ccccc2O3)cc1` (configuration not stated), the activation was -3.98%.

For `COc1ccc(N2CCN(S(=O)(=O)c3cc4c5c(c3)C(C)C(=O)N5CCC4)CC2)cc1` (configuration not stated), the activation is 4.42%.

Turning to `O=C(CCCN1C(=O)c2cccc3cccc(c23)C1=O)N1CCN(Cc2ccc3c(c2)OCO3)CC1`, the activation was -3.63%.

Regarding `CCCN(CCc1ccccc1)C1CCc2c(O)cccc2C1` (configuration not stated), the activation is 50.6% (active).

For `O=C(OCc1nnc(-c2ccccc2)o1)c1ccc2c(c1)C(=O)N(CCc1ccccc1)C2=O`, the activation is 1.62%.

Consider `COc1cccc(NC(=O)CSc2nnc(-c3cccnc3)o2)c1`, for which the activation was 14.9% (active).

For `COc1cc(Cl)ccc1OCc1cc(C(=O)N(C)CCc2c(C)n[nH]c2C)no1`, the activation was -10.7%.

Take `COc1ccc(-c2nnc(SC(C)C(=O)NC3CC3)o2)cc1` (configuration not stated): the activation is -2.06%.

With `CCOC(=O)c1cccc(NC(=O)C2CCCN(S(=O)(=O)c3cnc[nH]3)C2)c1` (configuration not stated), the activation is 9.95%.

With `Cc1ccc(OCc2nnc(NC(=O)OCC(C)C)s2)cc1`, the activation was -4.72%.

With `CO/N=C/CC(=O)c1ccc(OC)cc1`, the activation is 21.9% (active).

Turning to `Cn1ncc2c(N3CCCCC3)nc(NCCCO)nc21`, the activation is 1.52%.

Turning to `Cc1ccc(S(=O)(=O)NCc2ccc(C(=O)NC3CCC(C)CC3)cc2)cc1` (configuration not stated), the activation is -3.68%.

In the case of `Cc1cc([N+](=O)[O-])ccc1NC1CCCC1`, the activation was 15.6% (active).

As for `COc1ccc(C(=O)C[n+]2ccc(C)cc2)cc1`, the activation was -0.16%.

As for `COCc1cc(C(C)=O)ccc1OC`, the activation was 2.94%.

As to `Cn1c2c(c(=O)n(C)c1=O)C(c1cccc([N+](=O)[O-])c1)Nc1ccccc1O2` (configuration not stated), the activation was -3.64%.

In the case of `Brc1cc(Br)c(Oc2cc(Br)c(Br)cc2Br)cc1Br`, the activation was 4.05%.

As for `Cc1onc(-c2ccccc2)c1-c1nnc(COC(=O)c2ccc(N(C)C)cc2)o1`, the activation is -6.2%.

On to `CN[C@H]1C[C@H]2c3cc(Oc4ccccc4C)ccc3CCN2C(=O)[C@H]1[C@H](C)O`, for which the activation is 0.5%.

As for `COc1cccc(C(=O)n2ccc(-c3cccs3)n2)c1`, the activation was 2.87%.

Take `CCC/C=C(\CCC)C(NC(=O)Cc1ccccc1)c1ccc(C(=O)OC)cc1` (configuration not stated): the activation is -7.9%.

Take `COC(=O)c1ccc(S(=O)(=O)NCc2ccccc2)n1C`: the activation is -2.3%.

As to `Cc1cc(C(=O)NNS(=O)(=O)c2ccccc2C(F)(F)F)nn1C(C)(C)C`, the activation is -0.74%.

Consider `COc1ccc2[nH]cc(CCN3C(=O)c4ccc(C(=O)O)cc4C3=O)c2c1`, for which the activation is 19.3% (active).

As for `COc1ccccc1CNC(=O)Cn1c(=O)oc2cc(Cl)ccc21`, the activation was -2.35%.

Consider `Cn1nnnc1-c1cc(Cl)cc(Cl)c1`, for which the activation is 2.61%.

Consider `O=C(CSc1nnc(Nc2ccccc2F)s1)NC1CCCC1`, for which the activation is -5.06%.

For `C=CCNC(=O)C12CC3CC(C1)CC(C(=O)NCC=C)(C3)C2`, the activation is -0.48%.

With `CCOC(=O)N1CCN(C(=O)CN(C2CCCCC2)S(C)(=O)=O)CC1`, the activation was 7.43%.

On to `C[C@@H]1CN([C@@H](C)CO)C(=O)c2cc(Br)cnc2O[C@H]1CN(C)Cc1ccc(-c2ccccc2)cc1`, for which the activation was -1.74%.

In the case of `CS(=O)(=O)c1ccc2nc(NC(=O)C3CCCCC3)sc2c1`, the activation is 14.9% (active).

Regarding `O=C(O)c1ccc(S(=O)(=O)N2CCC(Cc3ccccc3)CC2)cc1`, the activation was 22.2% (active).

As for `CCOC(=O)C1CCN(C(=O)C2CCCN(S(=O)(=O)c3ccc(OC)c(Cl)c3)C2)CC1` (configuration not stated), the activation was -2.55%.

On to `O=C(CCCCCn1c(=S)[nH]c2ccsc2c1=O)NC1CCCCC1`, for which the activation was 2.92%.

Regarding `CCOc1cc(C(=O)OCC(=O)Nc2cccc(C)c2)ccc1OCC(=O)N1CCOCC1`, the activation is -2.12%.

Turning to `CCCC1CCC(=NNC(=S)NCCc2ccccc2)CC1` (configuration not stated), the activation was 0.18%.

With `N#CCSc1nn(-c2ccc(F)cc2)c(=S)s1`, the activation was 15.4% (active).

As to `N/C(=N\S(=O)(=O)c1cc(C(F)(F)F)cc(C(F)(F)F)c1)c1cccs1`, the activation is 31.8% (active).

Take `FC(F)(F)COc1nc(N2CCCCC2)nc(N2CCNCC2)n1`: the activation is 25.4% (active).

As to `CC(=O)Nc1ccc(OCC(O)CN2CCN(c3ccccc3Cl)CC2)cc1` (configuration not stated), the activation was 2.24%.

For `CC(=O)N1c2ccc(S(=O)(=O)N3CCC(C(=O)NC4CCCC(C)C4C)CC3)cc2CC1C` (configuration not stated), the activation is -2.05%.

As for `O=C(COC(=O)c1ccc(S(=O)(=O)N2CCc3ccccc3C2)cc1)NC(=O)NCc1ccco1`, the activation was -5.24%.

Regarding `CCCCNC(=O)C[C@@H]1C[C@@]2(C(=O)OCC)CCC=C2N(Cc2ccco2)C1=O`, the activation is -3.77%.

On to `COC(=O)c1ccc(CN2C(=O)C(Cc3ccccc3)ON=C2c2ncccc2C)o1` (configuration not stated), for which the activation was 0.18%.

For `O=C1CCCC(O)=C1C=NCCc1ccccc1`, the activation is 2.15%.

Regarding `CCn1cc(C(=O)OCC(=O)Nc2cccc(C)c2)c(=O)c2ccc(C)nc21`, the activation was 20.9% (active).

Take `Cc1c(C(C)(C)O)[nH]c2ccc(C#N)cc12`: the activation was 3.5%.

As to `CC(C)c1csc(CN2CCC(CO)(Cc3ccccc3)CC2)n1`, the activation was -5.03%.

Consider `COC(=O)c1ccc(-c2c(-c3ccccc3)ncc3cc(OC)c(OC)cc23)cc1`, for which the activation was 6.54%.

For the compound `COC(=O)[C@]12CCCCC=C1N(CCC1=CCCCC1)C(=O)[C@H](CC(=O)NCC1CCCCC1)C2`, the activation is 19.2% (active).

As for `O=C(c1ccco1)N(Cc1nc2ccccc2c(=O)[nH]1)C1CCCC1`, the activation is 3.03%.

Consider `Cc1ccc2[nH]cc(CCCN3C(=O)c4ccccc4C3=O)c2c1`, for which the activation was -2.51%.

`CC(C)Cc1oc(C(=O)O)cc1CN`: the activation is -1.78%.

As to `Cc1ccc(S(=O)(=O)N2CCN(Cc3cccc(C)c3O)CC2)cc1`, the activation is -3.27%.

For the compound `CCOC(=O)c1cccc(NC(=O)CN(c2ccc(C)cc2)S(=O)(=O)c2c(C)noc2C)c1`, the activation was 4.56%.

Turning to `COC(=O)c1ccccc1N=Nc1c(C)[nH][nH]c1=O`, the activation is -4.12%.

In the case of `O=C(c1ccc(Br)o1)N1CCN(CCOc2ccccc2)CC1`, the activation was -0.54%.

With `CC1CCCCC1NC(=O)CCS(=O)(=O)c1ccc2c(c1)NC(=O)CO2` (configuration not stated), the activation is 1.84%.

As for `Cc1ccc(CN2CCN(/N=C/c3cccnc3)CC2)c(C)c1`, the activation is -3.83%.

On to `O=[N+]([O-])c1cccc(S(=O)(=O)N2CCCCCC2)c1`, for which the activation is -1.72%.

For `COC(=O)CSc1nnc(-c2cccnc2)o1`, the activation is 1.04%.

Consider `S=C(Nc1ccc(Cl)cc1Cl)N1CCCC1`, for which the activation is -3.15%.

In the case of `COc1ccc(C)cc1NC(=O)CSc1nc(SC)ns1`, the activation is -0.61%.

Take `Oc1ccccc1C1=NN(c2ccccc2)C(c2ccccc2)C1` (configuration not stated): the activation is 5.22%.

For `O=C(NC(c1ccc(Cl)cc1)c1cnccn1)C1CCN(Cc2ccc(Cl)cc2)CC1` (configuration not stated), the activation is -6.28%.

`Cc1cc(C(=O)OC(C)C(=O)NC2CCCCC2C)c(C)o1` (configuration not stated): the activation is 5.88%.

Take `Cc1cc(C)cc(C(=O)N(CCc2ccccc2)C2=CC3CCC(C2)N3C)c1` (configuration not stated): the activation was -10.4%.

With `COc1ccc(-c2nnc3n2CCCCC3)cc1`, the activation is -2.42%.

Consider `COc1ccc(C)cc1N(C(=O)Cn1nnc(-c2ccc(C)o2)n1)C(C(=O)NC1CCCC1)c1ccncc1` (configuration not stated), for which the activation was -2.27%.

In the case of `COc1cc(OC)cc(C(=O)NNC(=O)CCOc2ccccc2OC)c1`, the activation was -0.14%.

For `O=C(NCc1ccco1)c1cccn2c(=O)c3c4c(sc3nc12)CCCC4`, the activation is 19.5% (active).

As to `N#Cc1c(NC(=O)C2CC(Cl)=CCC2C(=O)O)sc2c1CCCCC2` (configuration not stated), the activation is 5.86%.

As to `Cc1ccc(OC(=O)c2ccccc2C(=O)OCC(F)(F)C(F)F)cc1`, the activation is -7.85%.

With `COC(=O)[C@@]1(Cc2ccc(F)cc2)[C@H]2c3cc(C(=O)N(C)C)n(CCc4c[nH]c5ccc(OC)cc45)c3C[C@H]2CN1C(=O)c1ccccc1`, the activation was 19.8% (active).

`O=C(Nc1ccc2sc3ccccc3c(=O)c2c1)c1ccccc1Cl`: the activation is -3.04%.

Regarding `Cc1ccc(Cc2c(C)nc3nc(SCC(=O)NCCN4CCOCC4)nn3c2C)cc1`, the activation is -7.66%.

Consider `CC(C(=O)N1CCc2ccccc21)N(C)CC(=O)Nc1ccc(F)cc1` (configuration not stated), for which the activation was -3.41%.

As for `CC1(Cc2cccc(C#N)c2)C(=O)Nc2ccc(-c3cccc(C(F)(F)F)c3)cc21` (configuration not stated), the activation was 16.7% (active).

Regarding `CN(N)c1nc(N2CCCC2)nc(N2CCCC2)n1`, the activation was 3.15%.

As to `Cc1ccc(NC(=O)CSc2nnc(COc3ccccc3C)o2)cc1`, the activation is 40.1% (active).

In the case of `O=C(Cc1ccccc1Cl)N1CCOCC1`, the activation was -3.57%.

On to `CCOC(=O)c1sc(NC(=O)CSc2n[nH]c(CC)n2)nc1C`, for which the activation was -3.89%.

As for `CCOCCCNC(=O)C(=O)NCCCOCC`, the activation was 0.95%.

For the compound `COC(=O)C[C@H]1C[C@@H]2c3cc(NC(=O)Nc4ccccc4)ccc3O[C@@H]2[C@@H](CO)O1`, the activation is 2.06%.

Consider `Cc1ccc(S(=O)(=O)N[C@H]2CCC[C@@H]2O)cc1`, for which the activation was 0.49%.

For `COc1cccc(C2c3[nH]c4ccccc4c3CCN2Cc2cccc(C)n2)c1` (configuration not stated), the activation was -2.83%.
